Assay outcomes deposited in PubChem by Broad Institute.
Pf Dd2 growth – inhibitors of Plasmodium falciparum Dd2 growth; P. falciparum Dd2 growth, SYBR Green, 72 h; stronger effect = lower value; activity change, % at 10 µM; 94,000 tested, 2.3% active; AID 1159554; in the data active means activity change below about -80%; inconclusive means no clear call, values can overlap the other calls
C diff HTS – blocks growth of Clostridium difficile | Clostridium difficile clinical isolate growth, OD600, 24 h; stronger effect = lower value | growth activity, negative = inhibition, % at 16 µg/mL (by protocol) | 86,000 tested, 0.25% active;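 active means mean growth activity at or below -80% and every replicate also at or below -80%; inconclusive means mean at or below -80% but some replicate above -80%; inactive means mean growth activity above -80%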;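 further: 0% = DMSO wells and -100% = levofloxacin 16 µg/mL wells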
T cruzi growth-1 – inhibitors of T. cruzi proliferation; T. cruzi beta-gal in NIH3T3, GalScreen luminescence, 90 h; inhibition, % at 8.34 µM; 77,000 tested, 5.9% active; AID 624255;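 active means mean inhibition above about 93%, with at least 55% of replicates each passing it, limit read from the data, passing the limit was not always enough; inconclusive means only one of those two conditions holds; inactive means neither condition holds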
T cruzi growth-2 – blocks T. cruzi growth in NIH3T3 host cells | shares compounds with T cruzi growth-1 | T. cruzi beta-gal in NIH3T3, GalScreen luminescence, 90 h | inhibition, % at 8.35 µM | 5,600 tested, 72% active;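 active means mean replicate inhibition above about 95% and at least 55% of replicates individually reaching it, limit read from the data; inconclusive means only one of the two criteria is met; inactive means neither criterion is met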
T cruzi growth-3 – Trypanosoma cruzi proliferation inhibition; shares compounds with T cruzi growth-1; T. cruzi beta-gal in NIH3T3, GalScreen luminescence, 90 h; inhibition, % at 2.09 µM; 5,600 tested, 21% active; AID 651740;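 active means mean inhibition above about 95%, with at least 55% of replicates also reaching it, limit read from the data; inconclusive means meets just one of the two conditions; inactive means meets neither condition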;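 further: plate controls were neutral control median for no effect and positive control median for full effect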
3T3 cytotox – cytotoxicity in mouse NIH/3T3 fibroblasts; NIH/3T3 viability, CellTiter-Glo ATP luminescence, 90 h; cytotoxicity (signal decrease), % at 8.35 µM; shares compounds with T cruzi growth-1; 5,600 tested, 14% active;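 active means mean signal decrease across replicates above about 35% based on untreated-well scatter, with enough replicates individually passing, limit read from the data; inconclusive means no rule stated though some were filed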;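 further: 0% = median of neutral control wells and 100% = median of positive control wells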
3T3 cytotox 2 – cytotoxicity in mouse NIH/3T3 fibroblasts; 5,600 tested, 56% active; inhibition, % at 24.9 µM; shares compounds with T cruzi growth-1; NIH/3T3 viability, CellTiter-Glo ATP luminescence, 90 h;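 active means mean loss of cell viability signal at or above a set limit, and enough replicates individually reaching it; inconclusive means meets only the mean limit or only the replicate share; inactive means meets neither condition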;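 further: 0% = median of neutral control wells and 100% = median of positive control wells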
* marks the source's active call; other numbers are inactive results; ? = inconclusive; nt = not tested or not shown. The list is not random: actives were taken first. Their share in the collection is about 6.7%.

SMILES | Pf Dd2 growth | C diff HTS | T cruzi growth-1 | T cruzi growth-2 | T cruzi growth-3 | 3T3 cytotox | 3T3 cytotox 2
C[C@@H]1CCCCO[C@H](CN(C)Cc2ccc(C(=O)Nc3ccccc3N)cc2)[C@@H](C)CN([C@H](C)CO)C(=O)c2cc(NS(=O)(=O)c3ccc(F)cc3)ccc2O1 | ? | -8 | 85 | nt | nt | nt | nt
COc1ccc2c3c([nH]c2c1)[C@H](CO)N(C(=O)C1CCC1)CC31CCN(Cc2nccs2)CC1 | -75 | -5 | nt | nt | nt | nt | nt
C[C@@H]1CN([C@H](C)CO)C(=O)Cc2cc(NC(=O)Nc3cccc4ccccc34)ccc2O[C@@H]1CN(C)Cc1ccc(Oc2ccccc2)cc1 | 15 | 2 | 82 | nt | nt | nt | nt
O=C(C[C@H]1C[C@@H]2c3cc(NC(=O)Nc4ccc(F)cc4)ccc3O[C@@H]2[C@@H](CO)O1)NCC(F)(F)F | -53 | 3 | -10 | nt | nt | nt | nt
C[C@@H]1CCCCO[C@H](CN(C)C(=O)Nc2cccc3ccccc23)[C@H](C)CN([C@H](C)CO)C(=O)c2cc(N(C)C)ccc2O1 | -53 | 3 | 99* | 96* | 23 | 11 | 13
O=C(Nc1cc(F)ccc1F)N1CCCCN2[C@H](CO)[C@@H](c3ccc(-c4ccccc4)cc3)[C@H]2C1 | -38 | 14 | 36 | nt | nt | nt | nt
Cc1noc(C)c1NC(=O)N(C)C[C@H]1Oc2ccc(NC(=O)CCN3CCOCC3)cc2C(=O)N([C@@H](C)CO)C[C@H]1C | 13 | -1 | -11 | nt | nt | nt | nt
C[C@@H]1CN([C@@H](C)CO)C(=O)c2cc(-c3ccc(F)cc3)cnc2O[C@H]1CN(C)C(=O)Cc1ccccc1 | 4 | 1 | 30 | nt | nt | nt | nt
Cc1noc(C)c1NC(=O)N(C)C[C@@H]1Oc2ccc(NS(=O)(=O)c3cn(C)cn3)cc2CC(=O)N([C@@H](C)CO)C[C@H]1C | 40 | -5 | 6 | nt | nt | nt | nt
C[C@H]1CN([C@@H](C)CO)C(=O)Cc2cc(NC(=O)CCC(F)(F)F)ccc2O[C@H]1CN(C)Cc1ccc2c(c1)OCO2 | 12 | 0 | 14 | nt | nt | nt | nt
C[C@H](CO)N1C[C@H](C)[C@H](CN(C)Cc2ccncc2)Oc2cc(-c3ccccc3F)ccc2S1(=O)=O | 9 | 2 | 106* | 93 | 91 | 59* | 76*
C[C@H]1CN([C@@H](C)CO)C(=O)c2cc(NS(=O)(=O)c3cn(C)cn3)ccc2O[C@@H]1CN(C)C(=O)Nc1ccc(C(F)(F)F)cc1 | -2 | 1 | 4 | nt | nt | nt | nt
CCCC(=O)N1CC2(CN(C)C2)c2c(n(C)c3cc(OC)ccc23)[C@@H]1CO | -5 | -8 | nt | nt | nt | nt | nt
CN1c2ccc(-c3ccccc3F)cc2[C@H]2[C@H](CCN2S(=O)(=O)c2ccc(F)cc2)[C@@H]1CO | 2 | 4 | 113* | 99* | 98* | 19 | 80*
C[C@@H]1CN([C@H](C)CO)C(=O)c2cc(NC(=O)Nc3cccc4ccccc34)ccc2O[C@@H]1CN(C)S(=O)(=O)c1ccc(Cl)cc1 | 16 | -2 | 98* | 107* | 59 | 10 | 49*
CN1C(=O)c2cc(NC(=O)c3ccc(F)c(F)c3)ccc2OC[C@@H]2O[C@@H](CC(=O)N[C@@H]3CCN(Cc4ccccc4)C3)CC[C@H]21 | nt | 9 | 101* | 108* | 64 | 1 | 0
CC(C)CC#Cc1cnc2c(c1)C(=O)N([C@@H](C)CO)C[C@H](C)[C@@H](CN(C)C(=O)Nc1ccccc1F)O2 | -48 | -23 | nt | nt | nt | nt | nt
CC(C)CC#Cc1cnc2c(c1)C(=O)N([C@H](C)CO)C[C@@H](C)[C@H](CN(C)Cc1cccc(F)c1)O2 | -52 | -2 | 103* | 106* | 46 | 24 | 102*
CC(C)C#Cc1ccc2c(c1)O[C@@H](CN(C)C(=O)C1CCCCC1)[C@H](C)CN([C@H](C)CO)S2(=O)=O | -83* | 43 | 104* | 103* | 85 | ? | 105*
C[C@H](CO)N1C[C@H](C)[C@@H](CN(C)C(=O)C2CCC2)Oc2cc(-c3ccncc3)ccc2S1(=O)=O | -10 | nt | 71 | nt | nt | nt | nt
COCC(=O)N(C)C[C@H]1Oc2ncc(-c3ccccc3C)cc2C(=O)N([C@H](C)CO)C[C@@H]1C | 29 | 7 | 3 | nt | nt | nt | nt
CC(C)NC(=O)N(C)C[C@H]1Oc2ncc(C#CC3CCCC3)cc2C(=O)N([C@@H](C)CO)C[C@H]1C | -7 | -1 | 24 | nt | nt | nt | nt
C[C@@H]1CCCCO[C@H](CN(C)C(=O)NC2CCCCC2)[C@H](C)CN([C@H](C)CO)C(=O)c2cc(NC(=O)Nc3cccc4ccccc34)ccc2O1 | -76 | -6 | 85 | nt | nt | nt | nt
O=C(C[C@@H]1C[C@@H]2c3cc(NS(=O)(=O)c4ccc(F)cc4)ccc3O[C@@H]2[C@H](CO)O1)NCc1ccc(Oc2ccccc2)cc1 | -59 | -1 | 105* | 100* | -20 | 4 | 11
C[C@@H]1CN([C@H](C)CO)S(=O)(=O)c2ccc(-c3cccnc3)cc2O[C@@H]1CN(C)Cc1cccnc1 | 9 | 6 | 42 | nt | nt | nt | nt
SMILES | Pf Dd2 growth | C diff HTS | T cruzi growth-1 | T cruzi growth-2 | T cruzi growth-3 | 3T3 cytotox | 3T3 cytotox 2
CN1C(=O)c2cc(NC(=O)c3cccc(F)c3)ccc2OC[C@@H]2O[C@H](CC(=O)NCc3ccccc3)CC[C@H]21 | -33 | 2 | -17 | nt | nt | nt | nt
O=C(C[C@@H]1C[C@H]2c3cc(NC(=O)Nc4ccccc4F)ccc3O[C@H]2[C@@H](CO)O1)NCCc1ccccc1 | -28 | 10 | 19 | nt | nt | nt | nt
C[C@H](CO)N1C[C@H](C)[C@H](CN(C)S(=O)(=O)c2cn(C)cn2)OCCCC[C@H](C)Oc2ccc(NC(=O)Nc3ccc(F)cc3)cc2C1=O | 1 | nt | -19 | nt | nt | nt | nt
CCCC#Cc1cnc2c(c1)C(=O)N([C@H](C)CO)C[C@H](C)[C@H](CN(C)C(=O)CCN1CCCCC1)O2 | 7 | -1 | nt | nt | nt | nt | nt
C[C@H]1CCCCO[C@@H](CN(C)CC2CCCCC2)[C@@H](C)CN([C@@H](C)CO)C(=O)c2cc(NC(=O)Nc3ccc(F)cc3)ccc2O1 | -85* | 0 | 125* | 101* | 120* | 60* | 103*
O=C(C1CCOCC1)N1CC2(C1)[C@H](c1ccccc1)[C@@H](CO)N2Cc1ccccc1F | 12 | 0 | nt | nt | nt | nt | nt
O=C(Nc1nccs1)[C@@H]1[C@@H](CO)[C@@H]2Cn3c(cccc3=O)[C@@H]2N1C(=O)C1CCCCC1 | 3 | 4 | 3 | nt | nt | nt | nt
O=C(NC1CCCC1)N1CC(=O)N2[C@H](CO)[C@@H](c3ccc(-c4cccnc4)cc3)[C@@H]2C1 | -26 | -11 | nt | nt | nt | nt | nt
COc1ccc(CN(C)C[C@H]2OCc3cn(nn3)CCCC(=O)N([C@H](C)CO)C[C@@H]2C)cc1 | 22 | 2 | -47 | nt | nt | nt | nt
Cc1noc(C)c1NC(=O)Nc1ccc2c(c1)C(=O)N([C@@H](C)CO)C[C@@H](C)[C@H](CN(C)S(=O)(=O)c1cccs1)O2 | 37 | nt | -24 | nt | nt | nt | nt
COc1ccc(S(=O)(=O)N[C@H]2C=C[C@H](CC(=O)N3CCC(Cc4ccccc4)CC3)O[C@@H]2CO)cc1 | -29 | -2 | 57 | nt | nt | nt | nt
